Results from PubChem BioAssay (NCATS).
Results filed as inconclusive are left out. Values without a mark were called inactive. The source made the active and inactive calls. The call rests on the fitted dose curve; in most records, active means well fitted curve in the direction sought with a large enough effect; inconclusive means small, poorly fitted or top-dose-only effect, or another doubt; inactive means no such curve, though single readings can be large; an effect the other way counts as inactive or inconclusive.

Experiments:
[1] = qHTS of pediatric cancer cell lines to identify multiple opportunities for drug repurposing: Primary screen for BT-37 cells (AID 1347094)
Method in brief: (§1)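 Primary screen of approved and investigational compounds on cells in growth media at 37 degrees C, 5% CO2. MIPE set at 11-point and NPC set at 8-point dilutions; viability scored by ATP-based luminescence at 48 hours.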

[2] = qHTS of pediatric cancer cell lines to identify multiple opportunities for drug repurposing: Primary screen for NB-EBc1 cells (AID 1347095)
Method in brief: as §1

[3] = qHTS of pediatric cancer cell lines to identify multiple opportunities for drug repurposing: Primary screen for Saos-2 cells (AID 1347097); further: nearly all actives have a fitted effect of over 40% in size
Method in brief: as §1

[4] = qHTS of pediatric cancer cell lines to identify multiple opportunities for drug repurposing: Primary screen for NB1643 cells (AID 1347099); further: nearly all actives have a fitted effect of over 50% in size
Method in brief: as §1

[5] = qHTS of pediatric cancer cell lines to identify multiple opportunities for drug repurposing: Primary screen for BT-12 cells (AID 1347101); further: nearly all actives have a fitted effect of over 25% in size
Method in brief: (§2)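 Cells (500-1,000/well) rested 5 h, then received compounds for 48 h; metabolically active cells were measured by CellTiter-Glo luminescence. Final concentrations spanned up to 46 µM (MIPE, 11-point) or 0.59 nM-46 µM (NPC, 8-point) in primary screens, 11-point in follow-ups.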

[6] = qHTS of pediatric cancer cell lines to identify multiple opportunities for drug repurposing: Primary screen for Rh18 cells (AID 1347102); further: nearly all actives have a fitted effect of over 65% in size
Method in brief: (§3)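 Viability after 48 h compound treatment at 37C, 500-1,000 cells/well, read as ATP luminescence with CellTiter-Glo. Primary screens used 11-point (MIPE, 0.78 nM-46 µM) or 8-point (NPC, 0.59 nM-46 µM) final concentrations; follow-up screens used 11-point dilutions.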

[7] = qHTS of pediatric cancer cell lines to identify multiple opportunities for drug repurposing: Primary screen for OHS-50 cells (AID 1347103); further: nearly all actives have a fitted effect of over 40% in size
Method in brief: as §2

[8] = qHTS of pediatric cancer cell lines to identify multiple opportunities for drug repurposing: Primary screen for RD cells (AID 1347104); further: nearly all actives have a fitted effect of over 55% in size
Method in brief: as §1

[9] = qHTS of pediatric cancer cell lines to identify multiple opportunities for drug repurposing: Primary screen for MG 63 (6-TG R) cells (AID 1347105); further: nearly all actives have a fitted effect of over 50% in size
Method in brief: as §1

[10] = qHTS of pediatric cancer cell lines to identify multiple opportunities for drug repurposing: Primary screen for Rh30 cells (AID 1347107); further: nearly all actives have a fitted effect of over 75% in size
Method in brief: as §3

[11] = qHTS of pediatric cancer cell lines to identify multiple opportunities for drug repurposing: Primary screen for Rh41 cells (AID 1347108); further: nearly all actives have a fitted effect of over 70% in size
Method in brief: as §1

[12] = qHTS of pediatric cancer cell lines to identify multiple opportunities for drug repurposing: Confirmatory screen for NB1643 cells (AID 1347109); further: nearly all actives have a fitted effect of over 45% in size
Method in brief: as §3

[13] = qHTS of pediatric cancer cell lines to identify multiple opportunities for drug repurposing: Confirmatory screen for SK-N-MC cells (AID 1347111);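 further: cells exposed to compound for 48 h before the readout; nearly all actives have a fitted effect of over 70% in size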
Method in brief: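 SK-N-MC cells at 500-1,000 cells/well in growth media were pre-incubated 5 h, then exposed to compounds at 11-point dilutions for 48 h at 37 degrees C, 5% CO2. Viability was read as CellTiter-Glo luminescence.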

[14] = qHTS of pediatric cancer cell lines to identify multiple opportunities for drug repurposing: Confirmatory screen for LAN-5 cells (AID 1347113); further: nearly all actives have a fitted effect of over 65% in size
Method in brief: as §3

[15] = qHTS of pediatric cancer cell lines to identify multiple opportunities for drug repurposing: Primary screen for control Hh wild type fibroblast cells (AID 1347106); further: nearly all actives have a fitted effect of over 55% in size
Method in brief: as §3

[16] = qHTS of pediatric cancer cell lines to identify multiple opportunities for drug repurposing: Primary screen for LAN-5 cells (AID 1347100)
Method in brief: as §3

[17] = qHTS of pediatric cancer cell lines to identify multiple opportunities for drug repurposing: Confirmatory screen for BT-12 cells (AID 1347112); further: nearly all actives have a fitted effect of over 55% in size
Method in brief: as §3

[18] = qHTS of pediatric cancer cell lines to identify multiple opportunities for drug repurposing: Confirmatory screen for A673 cells (AID 1347110); further: nearly all actives have a fitted effect of over 65% in size
Method in brief: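 Cells plated at 500-1,000/well were treated five hours later with multi-point dilutions up to 46 µM final. After two days, CellTiter-Glo was added and luminescence read.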

[19] = qHTS of pediatric cancer cell lines to identify multiple opportunities for drug repurposing: Primary screen for SK-N-SH cells (AID 1347098); further: nearly all actives have a fitted effect of over 65% in size
Method in brief: as §2
Potency means the concentration at half of the fitted maximal effect.

Row | SMILES | Potency [1] | Potency [2] | Potency [3] | Potency [4] | Potency [5] | Potency [6] | Potency [7] | Potency [8] | Potency [9] | Potency [10] | Potency [11] | Potency [12] | Potency [13] | Potency [14] | Potency [15] | Potency [16] | Potency [17] | Potency [18] | Potency [19]
1 | COc1cccc2c1C(=O)c1c(O)c3c(c(O)c1C2=O)C[C@@](O)(C(=O)CO)C[C@@H]3O[C@H]1C[C@H](N)[C@@H](O)[C@H](C)O1 | 0.193 µM (active) | 0.118 µM (active) | 2.35 µM (active) | 0.662 µM (active) | 0.685 µM (active) | 0.469 µM (active) | 0.611 µM (active) | 0.935 µM (active) | 1.48 µM (active) | inactive | 0.662 µM (active) | 0.165 µM (active) | 0.165 µM (active) | 0.165 µM (active) |  |  |  |  | 
2 | C[C@](Cc1c[nH]c2ccccc12)(NC(=O)OC1C2CC3CC(C2)CC1C3)C(=O)NC[C@H](NC(=O)CCC(=O)O)c1ccccc1 (some centres undefined) | inactive | inactive | inactive |  |  | inactive | inactive | inactive | inactive | inactive |  |  |  |  | inactive |  |  |  | 
3 | c1cc(CN2CCCNCCNCCCNCC2)ccc1CN1CCCNCCNCCCNCC1 | inactive | inactive | inactive | inactive | inactive | inactive | inactive | inactive | inactive | inactive | inactive |  |  |  | inactive | inactive |  |  | 
4 | COc1cc(C=CC(=O)CC(=O)C=Cc2ccc(O)c(OC)c2)ccc1O | 31.4 µM (active) | 38.2 µM (active) | 30.3 µM (active) |  | 44.4 µM (active) | 38.2 µM (active) |  |  |  |  | 30.3 µM (active) | 30.2 µM (active) | 15.1 µM (active) | 26.9 µM (active) |  | 9.59 µM (active) | 38 µM (active) |  | 
5 | C=CC(=O)Nc1ccc2ncnc(Nc3ccc(OCc4cccc(F)c4)c(Cl)c3)c2c1 | 0.0153 µM (active) | 0.0526 µM (active) | 0.0296 µM (active) | 0.0743 µM (active) | 0.0172 µM (active) | 7.43 µM (active) |  | 0.0296 µM (active) | 0.296 µM (active) |  |  | 14.7 µM (active) | 7.37 µM (active) | 20.8 µM (active) | inactive |  | 10.4 µM (active) |  | 
6 | OCC(O)C(O)C(O)CO (centres undefined) | inactive | inactive | inactive | inactive | inactive |  |  | inactive | inactive | inactive | inactive |  |  |  | inactive | inactive |  |  | 
7 | CN(C)CC[C@H](c1ccc(Cl)cc1)c1ccccn1 | inactive | inactive | inactive |  | inactive | inactive |  |  | inactive | inactive |  |  |  |  | inactive | inactive |  |  | 
8 | CN[C@H]1[C@@H](O)[C@@H]2O[C@@H]3O[C@H](C)CC(=O)[C@]3(O)O[C@@H]2[C@@H](NC)[C@H]1O | 9.68 µM (active) | 8.33 µM (active) | 1.87 µM (active) | 1.87 µM (active) | 1.09 µM (active) | 1.18 µM (active) |  | 0.59 µM (active) | 9.35 µM (active) | 0.296 µM (active) | 1.18 µM (active) | inactive |  | inactive | 3.72 µM (active) | 0.166 µM (active) | inactive | inactive | 
9 | FC(F)(F)c1ccc(Nc2nc3ccc(Oc4ccnc(-c5ncc(C(F)(F)F)[nH]5)c4)cc3[nH]2)cc1 | 13.7 µM (active) | 20.9 µM (active) | 7.43 µM (active) |  |  | inactive | 24.3 µM (active) | 18.7 µM (active) |  |  |  |  |  |  | inactive |  |  |  | 5.41 µM (active)
10 | CNC(=O)Nc1ccc(-c2nc(N3CC4CCC(C3)O4)c3cnn(C4CCC5(CC4)OCCO5)c3n2)cc1 | 0.0306 µM (active) | 0.132 µM (active) | 0.209 µM (active) | inactive |  | 0.0935 µM (active) | 0.0217 µM (active) | 0.0526 µM (active) | 0.0118 µM (active) | 11.8 µM (active) | 0.0418 µM (active) |  | 0.585 µM (active) | 0.585 µM (active) |  | 6.62 µM (active) |  | 1.04 µM (active) | 
11 | FC(F)c1nc2ccccc2n1-c1nc(N2CCOCC2)nc(N2CCOCC2)n1 | 1.09 µM (active) | 0.662 µM (active) | 0.526 µM (active) | 1.48 µM (active) | 1.22 µM (active) | 0.935 µM (active) | 0.0769 µM (active) | 0.418 µM (active) | 0.187 µM (active) |  | 1.48 µM (active) | 1.47 µM (active) | 0.737 µM (active) | 1.47 µM (active) |  | 1.18 µM (active) | 1.04 µM (active) |  | 
12 | CC(C)N(CC[C@H](c1ccccc1)c1cc(CO)ccc1O)C(C)C | inactive | inactive | inactive | inactive | inactive | inactive |  | inactive | inactive |  | inactive |  |  |  | inactive | inactive |  |  | 
